# Data as given in PubChem BioAssay (NCI).
# The panel holds about 83,000 compounds, 20% with a hit somewhere; the sample as a whole holds those more often.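 Results are percent growth after 48 hours of single-concentration exposure. 100 means growth as in untreated cells, lower positive values show inhibition; negative values down to -100 show cell death.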 Active and inactive are the calls of the source.
# System: CAKI-1 renal
# Assay: NCI-60 one-dose screen, 48 h (100 = growth as untreated, 0 = no growth, -100 = all killed)
# Settings: 10 µM
# Protocol: Growth inhibition of the CAKI-1 human tumor cell line is measured as a screen for anti-cancer activity. Cells are grown in 96 well plates and exposed to the test compound for 48 hours. Compounds are tested at a single concentration, which is 10^-5 M for most compounds. The reported endpoint is percent growth (GI% or GIPRCNT), where numbers from 0 - 100% represent growth inhibition, and numbers from -100% - 0 represent cell death. For example, a value of 40 represents 60% growth inhibition. A value of 0 means no net growth occurred over the course of the experiment. A value of -40 indicates 40% of cells at the beginning of the experiment died by the end of the experiment. A value of -100 means all cells are dead at the end of the experiment.
# NCI-60 Human Tumor Cell Lines Screen was performed using the standard one-dose NCI protocol, which is described in more detail at https://dtp.cancer.gov/discovery_development/nci-60/default.htm.
# Compounds with GIPRCNT values below 10 were considered active. Activity score was based on GIPRCNT using the following formula: […]
# Score is 0 for GIPRCNT values of 100 or above, 50 for GIPRCNT values of 0, and 100 for GIPRCNT values of -100.
row,Compound,growth
1,CC(C)(C)OC(=O)N1CCc2c(sc3ncnc(N/N=C/c4cccc(Br)c4)c23)C1,31.4% (inactive)
2,O=C1C=C(Nc2cccc(Br)c2)c2ccccc2C1=O,78.3% (inactive)
3,IC(I)I,103% (inactive)
4,Cc1c2cnccc2c(C)c2c1oc1ccccc12,66% (inactive)
5,CCN(CC)CCCC(C)Nc1c2ccc(Cl)cc2nc2ccc(OC)cc12 (stereo not given),1.55% (active)
6,C=CCn1c(SCC(=O)Nc2ccc(C(=O)/C=C/c3cc(OC)c(OC)c(OC)c3)cc2)nnc1-c1cc(-c2ccc(Cl)cc2)nc2ccccc12,67.2% (inactive)
7,COc1cc(-c2ccc[nH]2)[nH]c1/C=C1\N=C(C)C(C(=O)NC(C)C)=C1C,20% (inactive)
8,O=C(N/N=C/c1c(Cl)cccc1Cl)c1ccccc1Nc1cccc(C(F)(F)F)c1,95.5% (inactive)
9,CCOC(=O)c1sc2ncnc(Nc3ccc4c(cnn4C(=O)Nc4ccc(C)c(Cl)c4)c3)c2c1C,96% (inactive)
10,COc1ccc(-c2cc(-c3ccccc3)nc(SCCCCCCC(=O)NO)n2)cc1,39.6% (inactive)
11,O=C1NC(=O)c2c(CCCSc3nc4ccccc4c(=O)n3CCc3ccccc3)cccc21,18.5% (inactive)
12,c1ccc(/C(=N\Nc2ccc3ccccc3n2)c2ccccn2)cc1,-2.91% (active)
13,COC(=O)CC[C@@H](C)[C@H]1CC[C@H]2[C@@H]3CC[C@@H]4C[C@H](O)CC[C@]4(C)[C@H]3C[C@H](O)[C@]12C,89.8% (inactive)
14,COc1cc2nc(SCC(=O)Nc3cc(OC)c(OC)c(OC)c3)n(Cc3ccccc3)c(=O)c2cc1OC,84.8% (inactive)
15,OC(CCN1CCCC1)(c1ccccc1)C1CCCCC1 (stereo not given),95.7% (inactive)
16,Cc1c2cnccc2c(C)c2c1c1cc(O)ccc1n2C(C)C,15.6% (inactive)
17,COc1cc2c(cc1NC(=O)C(F)(F)F)-c1ccc(NC(=O)C(F)(F)F)cc1C2,96.9% (inactive)
18,CCn1cc(CNc2ccc(C(=O)Nc3ccc4ccccc4c3)cc2)c(C)n1,53.6% (inactive)
19,COc1ccc(-c2nn(-c3cccc(Cl)c3)cc2-c2c(C#N)c(=O)n3[nH]c(-c4ccc(C)cc4)nc3c2C#N)cc1,15.2% (inactive)
20,Nc1cc(-c2ccc(Cl)cc2)nn1-c1nc2ccccc2nc1Cc1ccccc1,80.7% (inactive)

row,Compound,growth
1,O=C1c2ccccc2C(=O)c2c1ccc1c(=O)n(-c3ccccc3C(F)(F)F)nnc21,24.3% (inactive)
2,CC(=O)Nc1ccc2c(c1)C(=O)c1cccc(C(=O)O)c1-2,94.9% (inactive)
3,Cc1cc(SCc2ccccc2)nc(N)n1,112% (inactive)
4,CN(C)CCC1(c2ccccc2)CCN(C)C1=O (stereo not given),103% (inactive)
5,COc1cc(C2C(C#N)=C(N)Oc3cc(O)ccc32)cc(OC)c1OC (stereo not given),30.7% (inactive)
6,CCCCCOC(=O)Nc1nc(=O)n(C2O[C@H](C)[C@@H](O)[C@H]2O)cc1F (stereo not given in full),90.5% (inactive)
7,COc1cc(-c2csc(NC(=O)Nc3ccc(Cl)c(C(F)(F)F)c3)n2)cc(OC)c1OC,6.78% (active)
8,CCOC(=O)/C(=C(\C)N)C1CC(=O)NC1=O (stereo not given),98.2% (inactive)
9,CN1C(C(=O)Nc2ccccn2)=C(O)c2sc(Cl)cc2S1(=O)=O,92.4% (inactive)
10,CCCCc1oc2ccccc2c1C(=O)c1cc(I)c(OCCN(CC)CC)c(I)c1,-21% (active)
11,COc1cccc(C2C(C#N)=C(N)Oc3cc(N)ccc32)c1 (stereo not given),31.9% (inactive)
12,CC(=O)Nc1cc2c(cc1Cl)Cc1cc(Cl)ccc1-2,75.6% (inactive)
13,C/C=C/C1=CN2C(=O)c3cc(OC4OC(C)C(NC)C(C)(O)C4O)c(C)c(O)c3N=C[C@@H]2C1 (stereo not given in full),9.27% (active)
14,Cc1ccc(-c2c3c(N)nc(-c4cccnc4)nc3nc3c2c(C)nn3-c2ccccc2)cc1,83.6% (inactive)
15,CCOC(=O)c1cocc1C(=O)O,107% (inactive)
16,CCCCC1(O)CCCCC1,96.1% (inactive)
17,COc1cc2cc(Oc3ccc(NC(=O)Nc4ccc(Cl)c(Cl)c4)cc3)c(C)nc2cc1OC,21.7% (inactive)
18,Cc1cc(CCNC=O)c(C)c2c1sc1ccccc12,80.7% (inactive)
19,CCOC(=O)C1C(C(=O)OCC)C2C(=O)C3C(C(=O)OCC)C(C(=O)OCC)C3C(=O)C12 (stereo not given),101% (inactive)
20,CN(C)c1ncnc2c1nnn2C1OC(CO)C(O)C1O (stereo not given),7.19% (active)
